Among the data in PubChem BioAssay (NCI) are growth values, retold here.

Compounds without any hit were thinned out: in the full panel of roughly 83,000, 20% have a hit.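 Percent growth is the endpoint: 0 to 100 indicates growth inhibition (40 means 60% inhibition), 0 means no net growth, and negative values indicate cell death.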 A number with no mark means an inactive call. The source made the active and inactive calls. How the source made its calls: active means growth percent below 10; inactive means the rest.

Test systems include DU-145 prostate; K-562 leukemia; MALME-3M melanoma; MDA-MB-231 breast; RXF 393 renal; SF-268 CNS; SF-295 CNS; SF-539 CNS; UACC-257 melanoma; M14 melanoma.
What all share (assay): NCI-60 one-dose screen, 48 h (100 = growth as untreated, 0 = no growth, -100 = all killed)
Common to all, as to settings: 10 µM unless noted

With `COC(=O)CNC(=O)[C@]12CCC(C)(C)C[C@H]1C1=CC[C@@H]3[C@@]4(C)Cc5c([nH]c6ccccc56)C(C)(C)[C@@H]4CC[C@@]3(C)[C@]1(C)CC2`, the growth in the test on DU-145 prostate is 97.6%; with K-562 leukemia it was 59.3%; in the test with MALME-3M melanoma it was 92.2%; in the test on MDA-MB-231 breast, 93.9%; in the test with RXF 393 renal it was 94.2%; in the test on SF-268 CNS it was 84.4%. In addition, the growth was 84.7% with SF-295 CNS, 102% with SF-539 CNS, 78.8% in the test with UACC-257 melanoma and 104% in the test on M14 melanoma.

As for `CC(=O)N1N=C(c2ccc(-n3ccc(C(F)(F)F)n3)c(F)c2)CC1c1ccc[nH]1` (stereo not given), the growth with DU-145 prostate is 109%; with K-562 leukemia, 91.9%; in the test with MALME-3M melanoma, 102%; in the test on MDA-MB-231 breast, 105%; with RXF 393 renal, 116%; with SF-268 CNS, 104%. Further, the growth in the test with SF-295 CNS is 98.8%; with SF-539 CNS, 102%; in the test with UACC-257 melanoma, 96.4%; in the test with M14 melanoma it was 102%.

`CCOC(=O)c1cc(C(=O)c2ccc(OC)cc2)n2ccc(/C=C/c3cc[n+](CC(=O)c4ccc(OC)cc4)cc3)cc12`: the growth in the test on DU-145 prostate is 75%; in the test with K-562 leukemia it was -15.2% (active); in the test on MALME-3M melanoma it was 92.1%; in the test on MDA-MB-231 breast, 72.1%; in the test with RXF 393 renal, 99.9%; in the test on SF-268 CNS, 94.5%. The growth in the test on SF-295 CNS is 104%; in the test on SF-539 CNS, 92.9%; with UACC-257 melanoma it was 111%; in the test with M14 melanoma it was 75.4%.

`COc1cccc(-c2ccc3c(c2)NC(=O)/C3=C\c2ccc[nH]2)c1`: the growth was 65.7% in the test on DU-145 prostate; 12.4% in the test on K-562 leukemia; 51.9% with MALME-3M melanoma; 53.4% in the test on MDA-MB-231 breast; 32.2% in the test on RXF 393 renal; 80.8% in the test with SF-268 CNS. Further, the growth was 61.8% in the test on SF-295 CNS, 45.4% in the test on SF-539 CNS, 77% with UACC-257 melanoma and 39.2% in the test on M14 melanoma.

With `CCN(CC)CCn1c(=O)c2cc(OC)c(OC)cc2c2ccc3cc4c(cc3c21)OCO4`, the growth in the test on DU-145 prostate is 24.1%; in the test with K-562 leukemia, 33.4%; in the test on MALME-3M melanoma, 17.2%; in the test on MDA-MB-231 breast it was 54.8%; with RXF 393 renal, 8.86% (active); in the test with SF-268 CNS it was 35.6%. Also, the growth is 24.5% in the test with SF-295 CNS, -7.07% (active) in the test on SF-539 CNS, 41.3% in the test on UACC-257 melanoma and 10.6% in the test on M14 melanoma.

Turning to `O=C(N/N=C/c1cc2ccccc2n2nnnc12)Nc1ccccc1`, the growth with DU-145 prostate was 103%; with K-562 leukemia, 95.1%; in the test with MALME-3M melanoma, 106%; with MDA-MB-231 breast it was 105%; in the test on RXF 393 renal, 103%; in the test on SF-268 CNS, 101%. The growth in the test on SF-295 CNS was 104%; in the test with SF-539 CNS, 106%; in the test with UACC-257 melanoma, 111%; in the test on M14 melanoma, 102%.

`C[C@H]1[C@H](C)CC[C@]2(C(=O)NCC#CCN3CCN(C)CC3)CC[C@]3(C)C(=CC[C@@H]4[C@@]5(C)Cc6c([nH]c7ccccc67)C(C)(C)[C@@H]5CC[C@]43C)[C@H]12`: the growth with DU-145 prostate is 73.1%; in the test on K-562 leukemia it was 1.37% (active); in the test with MALME-3M melanoma it was 61.6%; in the test on MDA-MB-231 breast, 63.8%; in the test on RXF 393 renal it was 84.9%; in the test on SF-268 CNS, 82.5%. The growth in the test with SF-295 CNS is 106%; in the test on SF-539 CNS, 84.8%; with UACC-257 melanoma it was 97%; in the test on M14 melanoma it was 71.3%.

For `NCCCCCCNc1cc(-c2cccc(OC(F)(F)F)c2)nc2ccc(N3CCCC3)cc12`, the growth with DU-145 prostate was -17.4% (active); in the test on K-562 leukemia, -52.6% (active); with MALME-3M melanoma, -93.8% (active); in the test with MDA-MB-231 breast, -79.9% (active); in the test with RXF 393 renal, -90.8% (active); in the test with SF-268 CNS it was -3.93% (active). The growth with SF-295 CNS is -69.1% (active); in the test with SF-539 CNS, -87.6% (active); with UACC-257 melanoma, -67.7% (active); in the test with M14 melanoma, -71.4% (active).

Regarding `CC(C)(C)CC(C)(C)n1nnnc1C(NC12CC3CC(CC(C3)C1)C2)c1ccccc1` (stereo not given), the growth in the test with DU-145 prostate is 96.5%; with K-562 leukemia, 73.1%; in the test with MALME-3M melanoma, 99.2%; in the test on MDA-MB-231 breast it was 81.4%; with RXF 393 renal, 85.9%; in the test with SF-268 CNS, 83.3%. The growth is 75.9% in the test with SF-295 CNS, 95.7% with SF-539 CNS, 89.1% with UACC-257 melanoma and 82.8% in the test on M14 melanoma.

As to `Cn1ccnc1C(=O)/C=C/c1ccc(CC(=O)NC2CCCCC2)cc1`, the growth in the test with DU-145 prostate is 6.25% (active); in the test with K-562 leukemia, 18%; with MALME-3M melanoma it was 92%; with MDA-MB-231 breast, 65.1%; in the test with RXF 393 renal, 73.2%; in the test with SF-268 CNS, 40.9%. In addition, the growth in the test on SF-295 CNS was 77.8%; in the test on SF-539 CNS it was 63.7%; in the test with UACC-257 melanoma it was 84.8%; in the test on M14 melanoma, 89.8%.

For `COc1cc2c(c(OC)c1OC)CCC(c1cccc(NC(=O)c3cccc(Br)c3)c1)O2` (stereo not given), the growth was 91.9% in the test on DU-145 prostate; 88% in the test with K-562 leukemia; 100% in the test on MALME-3M melanoma; 92.6% in the test with MDA-MB-231 breast; 87.6% in the test on RXF 393 renal; 87.1% in the test on SF-268 CNS. Further, the growth is 92.5% with SF-295 CNS, 97.7% in the test on SF-539 CNS, 81.6% in the test on UACC-257 melanoma and 90.5% in the test on M14 melanoma.

For the molecule `O=C(CCN1CCCC1)c1ccc([N+](=O)[O-])cc1`, the growth is 104% with DU-145 prostate; 100% in the test with K-562 leukemia; 94.9% in the test with MALME-3M melanoma; 102% with MDA-MB-231 breast; 107% with RXF 393 renal; 101% in the test on SF-268 CNS. In addition, the growth was 97.9% in the test with SF-295 CNS, 93.6% in the test on SF-539 CNS, 101% in the test on UACC-257 melanoma and 102% in the test on M14 melanoma.

Consider `CCCCCC(=O)Oc1ccc(/C(=C(\C)c2ccccc2)c2ccc(OCCN3CCCCC3)cc2)cc1`, for which the growth in the test with DU-145 prostate is 97.2%; in the test with K-562 leukemia, 20.1%; in the test on MALME-3M melanoma it was 68%; in the test with MDA-MB-231 breast, 95%; with RXF 393 renal, 82.7%; with SF-268 CNS, 84.5%. Besides, the growth is 84.2% with SF-295 CNS, 59.4% with SF-539 CNS, 72.4% in the test on UACC-257 melanoma and 65.9% with M14 melanoma.

As to `O=C(c1nc2ccccc2[nH]1)C1C(c2ccc(Br)cc2)C2CC3CCCC[C@H]3N2[C@@]12C(=O)Nc1cc(Cl)ccc12` (stereo not given in full), the growth in the test with DU-145 prostate is 52%; in the test with K-562 leukemia it was 25.3%; with MALME-3M melanoma it was 32%; in the test on MDA-MB-231 breast, 41.6%; with RXF 393 renal, 34%; in the test with SF-268 CNS, 42%. Further, the growth in the test with SF-295 CNS is 31.6%; in the test on SF-539 CNS it was 56%; with UACC-257 melanoma it was 43.2%; in the test on M14 melanoma, 26.9%.
